In PubChem BioAssay:
Values without a mark were called inactive. For part of these data: Entries with a potency or affinity are not part of this list. Calls of active or inactive are those of the source. Unless noted, the rule behind the calls is not given here.

Key:
[1] = antimalarial activity against Dd2 strain (AID 2302;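 active = growth inhibition above 50% at the single 2 µM test dose, taken to imply half-maximal potency below 2 µM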;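 note: 0% = DMSO untreated growth and 100% = chloroquine plus artemisinin killed control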); details: P. falciparum Dd2 in RBCs, LDH growth readout, 72 h; at 2 µM; hits give high values
[2] = human hepatoma cell viability loss – ATP luminescence, cytotoxicity control for P. falciparum antimalarial project, primary screen (AID 2303;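 active = inhibition above 50%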;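 note: 0% = DMSO wells and 100% = digitonin-killed cells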); details: HepG2 viability, 24-48 h, at 10 µM, hits give high values
[3] = target: L-lactate dehydrogenase (Plasmodium falciparum (isolate CDC / Honduras)) (UniProt Q27743); experiment: PfLDH activity inhibition – cell lysate, 3D7 strain, counter-screen for P. falciparum growth inhibition project (AID 2304);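 note: 0% = vehicle and 100% = reference inhibitor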; details: P. falciparum 3D7 crude extract, LDH APAD/NBT absorbance; at 2 µM; hits give high values
[4] = inhibition of 3D7 malaria parasite growth – strain 3D7 (AID 2306);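 note: 0% = DMSO wells and 100% = chloroquine plus artemisinin control wells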; details: P. falciparum 3D7 erythrocytic growth, LDH absorbance, 72 h; at 2 µM; hits give high values
[5] = target: Calcium-dependent protein kinase 1 (Plasmodium falciparum (isolate 3D7)) (UniProt P62344); experiment: PfCDPK1 kinase inhibitors, biochemical, TCAMS library (AID 1159585; cut-off not given, nearly all actives have IC50 up to about 0.98 µM;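 note: inhibitors leave more ATP so luminescence rises with inhibition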); details: recombinant PfCDPK1, Kinase-Glo ATP depletion luminescence
[6] = target: Plasmodium falciparum protein kinase 6 (PK6, PF3D7_1337100) (UniProt Q8IDW1); experiment: PfPK6 kinase inhibitors, biochemical, TCAMS library (AID 1159586); details: recombinant PfPK6, Kinase-Glo ATP depletion luminescence
[7] = target: Protein kinase 7 (PK7), Plasmodium falciparum 3D7 (PF3D7_0213400) (UniProt Q7YTF7); experiment: inhibition of Plasmodium PK7 catalytic activity – biochemical, TCAMS antimalarial set, Kinase-Glo luminescence (AID 1159587); details: recombinant PfPK7, Kinase-Glo ATP depletion luminescence
[8] = target: Calcium-dependent protein kinase 4 (Plasmodium falciparum (isolate 3D7)) (UniProt Q8IBS5); experiment: PfCDPK4 kinase inhibitors, biochemical, TCAMS library (AID 1159588; cut-off not given, nearly all actives have IC50 up to about 0.91 µM); details: recombinant PfCDPK4, Kinase-Glo ATP depletion luminescence
Chain of Calcium-dependent protein kinase 4 (Plasmodium falciparum (isolate 3D7)) (Q8IBS5 whole entry, looked up): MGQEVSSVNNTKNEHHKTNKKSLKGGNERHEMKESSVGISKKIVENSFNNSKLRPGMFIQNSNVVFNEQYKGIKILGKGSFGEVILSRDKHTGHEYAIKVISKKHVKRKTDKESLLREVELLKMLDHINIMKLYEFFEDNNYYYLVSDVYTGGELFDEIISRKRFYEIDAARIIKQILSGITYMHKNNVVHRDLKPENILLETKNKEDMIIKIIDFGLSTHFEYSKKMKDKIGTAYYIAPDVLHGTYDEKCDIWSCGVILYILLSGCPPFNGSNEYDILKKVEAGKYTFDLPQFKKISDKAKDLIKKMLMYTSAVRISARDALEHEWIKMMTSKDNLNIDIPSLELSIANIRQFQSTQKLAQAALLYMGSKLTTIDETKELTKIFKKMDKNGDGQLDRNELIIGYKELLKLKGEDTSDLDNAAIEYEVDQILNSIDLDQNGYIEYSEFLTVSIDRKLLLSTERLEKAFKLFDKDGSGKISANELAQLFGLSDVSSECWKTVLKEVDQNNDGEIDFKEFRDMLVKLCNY

Chain of Calcium-dependent protein kinase 1 (Plasmodium falciparum (isolate 3D7)) (P62344 whole entry, looked up): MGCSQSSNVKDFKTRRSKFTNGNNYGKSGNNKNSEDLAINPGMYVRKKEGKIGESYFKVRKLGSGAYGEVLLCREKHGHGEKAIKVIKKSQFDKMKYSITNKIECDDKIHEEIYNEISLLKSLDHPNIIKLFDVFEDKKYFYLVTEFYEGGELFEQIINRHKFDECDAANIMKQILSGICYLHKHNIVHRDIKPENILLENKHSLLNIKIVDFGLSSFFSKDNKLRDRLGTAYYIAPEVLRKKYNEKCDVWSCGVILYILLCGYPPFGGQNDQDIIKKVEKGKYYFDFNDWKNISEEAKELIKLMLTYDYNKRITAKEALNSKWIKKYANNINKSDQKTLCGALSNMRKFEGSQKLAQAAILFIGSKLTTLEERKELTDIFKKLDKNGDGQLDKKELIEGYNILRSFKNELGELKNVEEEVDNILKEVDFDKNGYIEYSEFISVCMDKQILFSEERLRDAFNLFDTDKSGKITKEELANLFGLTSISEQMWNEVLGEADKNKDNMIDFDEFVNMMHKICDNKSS
Chain of L-lactate dehydrogenase (Plasmodium falciparum (isolate CDC / Honduras)) (Q27743 whole entry, looked up): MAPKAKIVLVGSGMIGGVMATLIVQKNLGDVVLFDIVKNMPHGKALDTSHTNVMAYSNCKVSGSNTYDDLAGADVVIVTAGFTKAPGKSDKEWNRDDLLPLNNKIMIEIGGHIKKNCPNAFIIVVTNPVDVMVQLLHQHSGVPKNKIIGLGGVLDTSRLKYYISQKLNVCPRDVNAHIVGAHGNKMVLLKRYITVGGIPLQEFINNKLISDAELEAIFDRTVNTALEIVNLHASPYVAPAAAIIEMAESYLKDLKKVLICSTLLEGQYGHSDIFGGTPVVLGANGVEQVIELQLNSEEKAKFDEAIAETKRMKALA
Chain of Protein kinase 7 (PK7), Plasmodium falciparum 3D7 (PF3D7_0213400) (Q7YTF7 1-343): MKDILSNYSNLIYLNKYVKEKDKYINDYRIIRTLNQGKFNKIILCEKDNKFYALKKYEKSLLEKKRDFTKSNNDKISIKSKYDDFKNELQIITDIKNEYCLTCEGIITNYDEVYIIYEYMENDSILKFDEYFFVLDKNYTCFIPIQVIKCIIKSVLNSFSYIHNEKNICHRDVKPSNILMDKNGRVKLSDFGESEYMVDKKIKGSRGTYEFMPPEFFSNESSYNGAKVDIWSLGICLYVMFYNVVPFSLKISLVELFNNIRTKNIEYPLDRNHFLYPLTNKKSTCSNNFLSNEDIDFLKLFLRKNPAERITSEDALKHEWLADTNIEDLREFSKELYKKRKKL
Chain of Plasmodium falciparum protein kinase 6 (PK6, PF3D7_1337100) (Q8IDW1 1-305): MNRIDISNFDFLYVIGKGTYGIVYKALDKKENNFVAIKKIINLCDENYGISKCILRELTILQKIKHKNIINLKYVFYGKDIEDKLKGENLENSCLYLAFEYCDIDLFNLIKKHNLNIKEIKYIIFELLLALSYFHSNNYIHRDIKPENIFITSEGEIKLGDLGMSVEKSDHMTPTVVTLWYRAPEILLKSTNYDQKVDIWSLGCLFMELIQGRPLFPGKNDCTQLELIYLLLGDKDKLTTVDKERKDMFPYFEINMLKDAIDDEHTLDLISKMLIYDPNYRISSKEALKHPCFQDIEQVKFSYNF

| Structure (SMILES) | growth inhibition [1] | inhibition [2] | inhibition [3] [%] | growth inhibition [4] | outcome [5] | outcome [6] | outcome [7] | outcome [8] |
| --- | --- | --- | --- | --- | --- | --- | --- | --- |
| CC1(C)[C@H]2CC[C@@H](CNc3nc(NCCc4cnc[nH]4)nc(Nc4ccc5c(c4)OCO5)n3)[C@@H]1C2 | 88% (active) | 3% | -4 | 101% (active) | inactive | inactive | inactive | inactive |
| CN(Cc1ccc(NC(=O)NC2CCN(C(=O)/C=C/c3ccc(Cl)c(Cl)c3)CC2)cc1)C1CCOCC1 | 14% | 9% | 5 | 96% (active) | inactive | inactive | inactive | inactive |
| CCC(C)(C)NC(=O)C(c1cccc(OC)c1)N(C(=O)CNC(=O)c1cccs1)c1ccc2c(c1)OCCO2 (configuration not stated) | 76% (active) | -7% | -7 | 100% (active) | inactive | inactive | inactive | inactive |
| O=C(c1cccc(-c2noc(C(F)(F)F)n2)c1)N1CCN(c2ccncc2)CC1 | 56% (active) | 14% | 3 | 90% (active) | inactive | inactive | inactive | inactive |
| Cc1cccc2[nH]c(-c3ccc(-c4cccc(CNCCc5ccncc5)c4)s3)nc12 | 89% (active) | 11% | 2 | 100% (active) | inactive | inactive | inactive | inactive |
| O=C(NC(c1ccc(Cl)cc1)c1ccc2cccnc2c1O)c1ccccc1 (configuration not stated) | 80% (active) | 44% | -2 | 87% (active) | inactive | inactive | inactive | inactive |
| Cc1c(C2CCN(CCCCNC(=O)c3ccc(-c4ccc(C#N)cc4)cc3)CC2)c2ccccc2n1CCO | 99% (active) | 28% | 1 | 96% (active) | inactive | inactive | inactive | inactive |
| Cc1cccc2[nH]c(-c3cccc(-c4ccc(NC(=O)C(C)CN5CCN(C)CC5)cc4)c3)nc12 (configuration not stated) | 100% (active) | 7% | -6 | 99% (active) | inactive | inactive | inactive | inactive |
| CCNc1cc(C(=O)N[C@@H](Cc2ccccc2)[C@H](O)CN[C@@H](C)c2cccc(OC)c2)cc(N2CCCC2=O)c1 | 65% (active) | 5% | -1 | 95% (active) | inactive | inactive | inactive | inactive |
| CS(=O)(=O)c1cccc(-c2cnc(N)c3cc(-c4ccc(F)cc4)ccc23)c1 | 33% | 28% | 4 | 91% (active) | inactive | inactive | inactive | inactive |
| COc1ccc(C2CC(=O)C3=C(C2)NC(C)=C(C(=O)OC(C)C)C3c2ccccc2F)cc1OC (configuration not stated) | 99% (active) | 14% | 0 | 100% (active) | inactive | inactive | inactive | inactive |
| CC(=O)c1ccc(Nc2c(C(N)=O)cnc3cc(-c4c(C)noc4C)ccc23)cc1 | 44% | -3% | 3 | 99% (active) | inactive | inactive | inactive | inactive |
| O=C(c1ccc(-c2ccc(-c3nc4ccc(C(F)(F)F)cc4[nH]3)s2)cc1)N1CCCCC1CN1CCC(O)C1 (configuration not stated) | 80% (active) | 90% (active) | 3 | 92% (active) | inactive | inactive | inactive | inactive |
| O=C(NC(CCCN1CCC2(CC1)OCc1ccccc12)c1ccc(Cl)c(Cl)c1)c1cc(C(F)(F)F)cc(C(F)(F)F)c1 (configuration not stated) | 99% (active) | 55% (active) | 5 | 100% (active) | inactive | inactive | inactive | inactive |
| Oc1ccc(CCNc2nc(NCCCOc3ccccc3-c3ccc(C(F)(F)F)cc3)nc(N3CCNCC3)n2)cc1 | 49% | 64% (active) | 0 | 101% (active) | inactive | inactive | inactive | inactive |
| CCOc1ccc2c(NN=Cc3cccc([N+](=O)[O-])c3)cc(C)nc2c1 | 97% (active) | 4% | 3 | 100% (active) | inactive | inactive | inactive | inactive |
| Cc1cc2nc(-c3ccc(/C=C/C(=O)NCCc4ccccc4)cc3)[nH]c2cc1C | 13% | 3% | 1 | 98% (active) | inactive | inactive | inactive | inactive |
| COc1ccccc1CNC(=O)CCn1c(=O)[nH]c2ccsc2c1=O | 75% (active) | -5% | -7 | 85% (active) | inactive | inactive | inactive | inactive |
| Cc1cc(N(C)C2CCN(C)C2)nc(Nc2ccccc2Cl)n1 (configuration not stated) | 84% (active) | 1% | -1 | 100% (active) | inactive | inactive | inactive | inactive |
| Cc1c(C(=O)Nc2cc(Sc3ccc(F)cc3)cc([N+](=O)[O-])c2)sc2ncn(Cc3ccccc3F)c(=O)c12 | 45% | 2% | 5 | 98% (active) | inactive | inactive | inactive | inactive |

| Structure (SMILES) | growth inhibition [1] | inhibition [2] | inhibition [3] [%] | growth inhibition [4] | outcome [5] | outcome [6] | outcome [7] | outcome [8] |
| --- | --- | --- | --- | --- | --- | --- | --- | --- |
| N#Cc1ccc(-c2ccc(C(=O)NCCCCN3CCC(c4cn(CCO)c5ccccc45)CC3)cc2)cc1 | 43% | 23% | 4 | 93% (active) | inactive | inactive | inactive | inactive |
| O=C(NC1CCCc2ccccc21)[C@@H]1CCCN1C(=O)c1ccc(O)c(-c2cccc([N+](=O)[O-])c2)c1 (some centres not stated) | 99% (active) | -5% | 5 | 99% (active) | inactive | inactive | inactive | inactive |
| O=C(NC1CCN(c2ccnc3ccccc23)C1)c1cccc(C(F)(F)F)c1 (configuration not stated) | 86% (active) | 28% | 6 | 94% (active) | inactive | inactive | inactive | inactive |
| CC(CN(C)C)C(=O)Nc1cccc(-c2ccc(-c3nc4ccccc4[nH]3)s2)c1 (configuration not stated) | 47% | 13% | 7 | 100% (active) | inactive | inactive | inactive | inactive |
| C[C@H](CNc1ccnc(Nc2ccc3[nH]c(=O)[nH]c3c2)n1)c1ccccc1 | -5% | 61% (active) | -2 | 100% (active) | inactive | inactive | inactive | inactive |
| O=C(NCC1CCC(C(=O)NCc2cccc(C(F)(F)F)c2)CC1)c1ccc(O)c(-c2ccc(Cl)c(Cl)c2)c1 (configuration not stated) | 41% | 5% | 0 | 98% (active) | inactive | inactive | inactive | inactive |
| Cc1cc(OCCCN2CCCCC2C)ccc1NC(=O)COc1ccc(Cl)cc1C(=O)c1cc(Cl)cc(C#N)c1 (configuration not stated) | 14% | 23% | -2 | 91% (active) | inactive | inactive | inactive | inactive |
| CCC(C)(C)c1ccc(OCC(O)CN2CCCCC2)c(C(C)(C)CC)c1 (configuration not stated) | 26% | 14% | -9 | 91% (active) | inactive | inactive | inactive | inactive |
| N#CC1(c2ccccc2)CCN(c2nc(NCCCN3CCCC3=O)nc(N3CCCC4CCCCC43)n2)CC1 (configuration not stated) | 92% (active) | -2% | 3 | 95% (active) | inactive | inactive | inactive | inactive |
| COc1ccc(CNC2Cc3ccccc3C2)cc1-c1cccc(S(=O)(=O)NCCN2CCCC2)c1 | 61% (active) | 48% | -3 | 98% (active) | inactive | inactive | inactive | inactive |
| CN1CCCN(Cc2cccc(-c3ccc(NC(=O)c4ccc(Cl)cc4)cc3)c2)CC1 | 35% | 31% | -5 | 97% (active) | inactive | inactive | inactive | inactive |
| CC(C)COc1ccc(Cl)cc1Cc1nc(-c2nc3ccc(CN4CCN(C)CC4)cc3[nH]2)co1 | 57% (active) | 5% | 7 | 101% (active) | inactive | inactive | inactive | inactive |
| COc1ccc(Cl)cc1NC(=O)C(C)N1CCN(S(=O)(=O)c2ccccc2F)CC1 (configuration not stated) | 66% (active) | 5% | 4 | 93% (active) | inactive | inactive | inactive | inactive |
| COc1ccc2nccc(NC(=O)C3(O)CCC(NCc4ncc5c(c4Cl)OCCO5)CC3)c2n1 (configuration not stated) | 59% (active) | 21% | -1 | 83% (active) | inactive | inactive | inactive | inactive |
| COc1ccc2nccc([C@@H](O)CN3CCC(NCc4[nH]c5ccccc5c4F)CC3)c2c1 | 61% (active) | 19% | 3 | 102% (active) | inactive | inactive | inactive | inactive |
| COc1ccc2nccc([C@@H](O)CN3CCC(NCc4cc5c(Cl)cc(Cl)cc5[nH]4)CC3)c2c1 | 86% (active) | 93% (active) | 4 | 101% (active) | inactive | inactive | inactive | inactive |
| CCN1CCN(C(=O)NC(C(=O)N(C)Cc2ccc(-c3ccc(C(F)(F)F)cc3)cc2)c2cccs2)C(=O)C1=O (configuration not stated) | 95% (active) | -5% | -1 | 99% (active) | inactive | inactive | inactive | inactive |
| Cc1cc([N+](=O)[O-])ccc1NC(=O)Nc1cccc(C(F)(F)F)c1 | 100% (active) | 15% | -1 | 102% (active) | inactive | inactive | inactive | inactive |
| Cc1ccc(Cc2cnc(NCCSCc3ccc(CN(C)C)s3)[nH]c2=O)cn1 | -5% | 3% | 0 | 95% (active) | inactive | inactive | inactive | inactive |
